An excerpt weighted towards active compounds, which were near 3.1% of everything screened.
TexasRed fluor: Texas Red fluorescence interference in TRb-SRC2 counter-screen; actives 0.29% (n = 280,000); TRb/SRC2 Texas Red total fluorescence interference; Potency, µM (top dose mostly 106 µM), for inactives: top-dose fluorescence change, negative = quenching; AID 1479; active = well fitted curve in either direction with a large enough effect; inconclusive = small, poorly fitted or top-dose-only effect
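Human TRb ligand-binding domain at 0.6 uM with 20 nM Texas Red SRC2 peptide in Tris buffer containing 1 uM T3 and 5% DMSO, incubated with compound 5 h at ambient temperature. Total fluorescence (555/632 nm) calculated as parallel + 2 × perpendicular.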
Tau fluor counter: counter-screen for tau fibril formation inhibitors. Potency, µM (titrated, usually from 57.7 µM), for inactives: at the top dose activity change, negative = decrease. tau K18 P301L Alexa594 fluorescence, heparin fibrillization. AID 1463. actives 0.93% (n = 280,000); note: nearly all actives have a fitted effect of over 55% in size
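Human K18 P301L tau (15 uM unlabeled plus 0.24 uM Alexa 594-labeled, final) in 100 mM sodium acetate pH 7 was mixed with compound and 20 uM heparin and incubated 6 hr at 37 C.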
Tau fibril FP: tau fibrillization inhibition (FP). P10636. K18 P301L tau heparin fibrillization, Alexa594 FP, 6 h. Potency, µM (titrated, usually from 57.7 µM), for inactives: top-dose activity, negative = inhibition, actives largely listed as inhibitors. actives 0.39% (n = 280,000); note: nearly all actives have a fitted effect of over 55% in size
Target sequence (P10636 561-689 P618L limits assumed): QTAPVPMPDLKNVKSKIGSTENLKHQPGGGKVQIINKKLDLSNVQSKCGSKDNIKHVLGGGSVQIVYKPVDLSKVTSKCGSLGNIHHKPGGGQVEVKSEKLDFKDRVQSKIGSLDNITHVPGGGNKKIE
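FP of Alexa 594-tau after heparin (20 uM) induction. Substrate: human K18 P301L, 15 uM unlabeled, 0.24 uM labeled. Buffer 100 mM sodium acetate pH 7. 6 hr, 37 C.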
TRb SRC2 PPI: disrupts binding of human TR beta to SRC2; P10828; TRbeta-SRC2 peptide binding, fluorescence polarization; receptor liganded with 1 µM T3; Potency, µM (titrated, usually from 106 µM), without a hit: at the top dose activity change, negative = inhibition, usual class: inhibitors; actives 0.065% (n = 280,000);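 note: plate controls were bound peptide for no effect and peptide without receptor for full effect; nearly all actives have a fitted effect of over 50% in size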
Target sequence (P10828 whole entry, looked up): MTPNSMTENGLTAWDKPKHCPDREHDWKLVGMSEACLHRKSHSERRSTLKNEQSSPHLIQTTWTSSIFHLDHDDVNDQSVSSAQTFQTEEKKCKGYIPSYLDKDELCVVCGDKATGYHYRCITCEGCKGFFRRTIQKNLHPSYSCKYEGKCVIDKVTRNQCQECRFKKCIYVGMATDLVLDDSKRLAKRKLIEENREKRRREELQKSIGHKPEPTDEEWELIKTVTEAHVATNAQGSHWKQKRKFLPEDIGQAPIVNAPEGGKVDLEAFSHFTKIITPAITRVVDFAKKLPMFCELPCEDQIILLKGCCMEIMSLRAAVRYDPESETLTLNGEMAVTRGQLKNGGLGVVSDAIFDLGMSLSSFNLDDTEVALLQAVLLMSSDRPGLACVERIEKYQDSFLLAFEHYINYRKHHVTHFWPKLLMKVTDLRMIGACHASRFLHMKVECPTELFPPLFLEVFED
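Read-out is fluorescence polarization (555 nm excitation, 632 nm emission) of a Texas Red SRC2 coactivator peptide; loss of signal reflects blocked binding to human TRb ligand-binding domain in the presence of 1 uM T3.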
Tau fibril ThT: blocks human tau fibril formation measured by thioflavin T | P10636 | recombinant tau K18 P301L (four-repeat tau fragment), heparin-induced fibrillization, ThT fluorescence | Potency, µM (top dose mostly 57.4 µM), for the others: at the top dose activity, negative = inhibition, most hits filed as inhibitors | actives 2.1% (n = 270,000); note: nearly all actives have a fitted effect of over 55% in size
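Recombinant human tau K18 fragment […] carrying P301L, 15 uM unlabeled plus 0.24 uM Alexa 594-labeled, was fibrillized with 20 uM heparin in 100 mM sodium acetate pH 7 for 6 hr at 37 C; 30 uM ThT fluorescence read after 1 hr.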
GoLoco inh red: blocks human Gai1 binding to RGS12 GoLoco peptide, red readout | Gai1:RGS12 GoLoco peptide FP, rhodamine, 10 min | Potency, µM (top dose mostly 61.6 µM), for inactives: at the highest dose activity, negative = inhibition, actives largely listed as inhibitors | actives 0.44% (n = 230,000); active = well fitted inhibition curve with a large enough effect, not every such curve was filed as active; inactive = no such curve, though single readings can be large or run the other way; note: nearly all actives have a fitted effect of over 30% in size
* = called active by the depositor; i = inactive; ? = inconclusive; / = no result given; [ ] = remark or other dose. Unless noted, calls come from the whole dose curve; as a rule, active = well fitted curve in the direction sought with a large enough effect; inconclusive = small, poorly fitted or top-dose-only effect, or another doubt; inactive = no such curve, though single readings can be large; an effect the other way counts as inactive or inconclusive. Unless noted, % is set by controls: 0 for no effect and ±100 for the full control effect; potency is the fitted concentration of half-maximal effect.

SMILES	TexasRed fluor	Tau fluor counter	Tau fibril FP	TRb SRC2 PPI	Tau fibril ThT	GoLoco inh red
Cc1ccc(NC(=O)CSc2ccc(-c3ccco3)nn2)cc1	-1.2%	-13.2%	6.2%	-1.9%	?	-2.0%
CC(C)N=C(NC#N)SCC(=O)NC(C)(C)C	0.1%	-2.7%	3.8%	-7.9%	1.0%	5.0%
COc1ccc(OC)c(NC(=O)Cc2c(C(=O)O)[nH]c3ccc(Cl)cc23)c1	-1.0%	-15.7%	14.4%	-3.8%	?	/
COc1ccc(-c2nc(CSCC(=O)N3CCN(c4ccccc4F)CC3)c(C)o2)cc1	4.1%	-11.7%	14.8%	-2.3%	?	/
CN(C)C(=O)c1ccc(-c2cc(Nc3ccccc3)ncn2)cc1	/	/	/	/	/	9.8%
O=C(/C=C/c1ccc(Cl)cc1Cl)c1ccc[nH]1	-1.5%	-9.9%	-5.8%	0.3%	?	7.7%
CCOC(=O)C1=C(O)c2ccccc2C(=O)/C1=C\c1ccc(CC)cc1	-7.3%	?	20µM*	-0.4%	14.1µM*	i
O=C(NCCn1cc(SCc2ccc(Cl)cc2)c2ccccc21)c1cccs1	2.0%	8.91µM*[quencher]	-19.4%	12.4%	?	/
C/C(CC(=O)Nc1cccc(Cl)c1Cl)=N\NC(=O)c1ccccc1C	-8.6%	-35.4%	-44.2%	-6.6%	5.62µM*	208.3%
COC(=O)c1cnc(NNS(=O)(=O)c2ccc(Cl)cc2)nc1C(F)(F)F	-2.6%	-6.6%	-0.2%	-1.5%	-8.2%	9.3%
Cc1cc(NC(=O)N2CCC(CN3CCOCC3)CC2)ccc1Br	79.4µM*[quencher]	3.7%	-10.3%	-16.9%	4.8%	/
Cc1ccc(NC(=O)CN2C(=O)N/C(=C/c3ccco3)C2=O)cc1	50.1µM*[quencher]	-23.7%	?	10.6%	?	17.2%
COc1cccc(C(=O)NCCSc2c(C)[nH]c3ccccc23)c1OC	-0.7%	?	15.3%	-11.6%	/	2.5%
O=C(/C(N=Nc1cccc(C(F)(F)F)c1)=C(/O)c1cccs1)C(F)(F)F	-1.7%	?	-10.1%	3.3%	?	2.7%
COc1ccc2[nH]c(C)c(CCN(Cc3cccs3)C(=S)Nc3cccc(F)c3)c2c1	3.4%	10µM*[quencher]	2.1%	20.8%	?	66.0%
CCOc1ccc(NC(=O)C2CCN(C(=O)N3CC(C)Oc4ccc(Cl)cc43)CC2)cc1 (stereo not drawn)	100µM*[quencher]	?	-10.6%	-15.5%	?	/
Cc1cccc(OCC(=O)Nc2ccc3nc(Nc4cccc(Cl)c4)cc(C)c3c2)c1	?	?	-7.2%	-0.6%	?	/
O=C(Nc1ccc2[nH]c(=S)sc2c1)Nc1ccccc1F	-7.3%	11.2µM*[quencher]	-5.7%	3.0%	11.2µM*	8.4%
COc1ccc(N2C(=O)C(Cl)=C(N3CCCC3)C2=O)cc1	-0.4%	-21.1%	?	-0.6%	?	4.5%
COc1cc(/C=C2\SC(=S)N(CC(=O)NC(C)(C)C)C2=O)cc(OC)c1OC	-2.7%	?	17.6%	-3.2%	?	12.0%
N=C1S/C(=C\c2ccc(-c3ccccc3C(=O)O)o2)C(=O)N1c1ccc2c(c1)OCO2	-3.1%	-26.0%	-10.4%	1.1%	3.55µM*	-7.5%
CN(C)c1ccc(/C=N/NC(=O)c2ccc3nc[nH]c3c2)cc1	-6.1%	?	-12.4%	-0.6%	4.47µM*	10.7%
C/C(=N\NC(=O)c1ccc(O)cc1)c1ccc(N2CCOCC2)cc1	-4.3%	-2.8%	-5.9%	-3.3%	?	7.9%
CC(C)c1ccc(OCC(=O)N(c2ccccn2)C2CCCCC2)cc1	5.62µM*[quencher]	-9.2%	4.8%	-26.3%[53 µM]	-6.0%	3.6%
CN=Cc1nc(-c2ccccc2)oc1O	-7.5%	-9.2%	1.8%	-13.5%	-11.7%	13.9%
SMILES	TexasRed fluor	Tau fluor counter	Tau fibril FP	TRb SRC2 PPI	Tau fibril ThT	GoLoco inh red
Oc1nc(Nc2cccc(Cl)c2)sc1/C=C1\C=Nc2ccccc21	-13.9%	5.01µM*[quencher]	?	3.1%	6.31µM*	/
N#CC1=C2SCN(C3CCCCC3)CN2C(=O)CC1c1c(F)cccc1Cl (stereo not drawn)	0.5%	-18.8%	?	-0.2%	31.6µM*	/
COc1ccc2c(c1)c(/C=N/Nc1nc3ccccc3[nH]1)c(C)n2C	-13.3%	28.2µM*[quencher]	?	-1.2%	22.4µM*	17.8%
CN(c1ccc(OCC(=O)OCC(=O)Nc2ccc(Br)cc2)cc1)S(=O)(=O)c1cccs1	-1.6%	?	?	-3.9%	-7.3%	10.7%
Cc1ccc(CSc2cn(CCNC(=O)c3cccs3)c3ccccc23)cc1	-9.7%	8.91µM*[quencher]	-6.3%	8.6%	?	/
CN(C)/C=C/c1oc2ccc(O)cc2c1[N+](=O)[O-]	-9.7%	-12.6%	4.7%	-9.4%	11.2µM*	14.8%
O=C(Nc1cccc(Cl)c1)Nc1nnc(CSCCOc2ccc(Cl)cc2)s1	-2.7%	?	7.94µM*	0.3%	-2.0%	9.3%
Cc1cc(C)nc(NS(=O)(=O)c2ccc(NC(=O)Nc3ccccc3F)cc2)n1	-1.5%	-14.2%	0.3%	4.9%	-14.8%	6.4%
CCCOC(=O)c1c(N)sc2c1CCC2	-3.4%	-10.6%	-3.3%	-4.9%	?	43.8%
Cc1cccc(C(=O)Nc2sc(-c3ccccc3)cc2C(=O)O)c1	-11.0%	?	14.1%	7.1%	14.1µM*	3.0%
CC1=C([N+](=O)[O-])C(c2ccccc2)C2=C(N1)c1ccccc1C2=O (stereo not drawn)	-2.1%	15.8µM*[quencher]	-0.9%	-2.4%	15.8µM*	49.2%
CCC(CC)NC(=O)Cn1c(C(C)NC(C)=O)nc2ccccc21 (stereo not drawn)	-0.9%	-3.2%	-7.5%	1.5%	1.0%	2.2%
CC(C)C(=O)N(c1cc2sc(=O)oc2c2ccccc12)S(=O)(=O)c1cccs1	-0.1%	?	?	-5.2%	15.8µM*	-15.5%
Cc1cc2nn(-c3ccccc3)nc2cc1NC(=O)Cc1ccc(Cl)cc1	3.8%	-12.2%	-7.0%	0.6%	-13.9%	/
Cc1nn(C(=O)N2CCCCC2)c(C)c1CN1C(=O)c2ccccc2C1=O	-3.0%	-3.5%	0.1%	-10.0%	-4.7%	-9.5%
O=C(NCCCc1nc2ccccc2n1Cc1ccccc1)C1CCCCC1	-2.8%	-6.2%	2.3%	-0.3%	-11.9%	/
Cc1nc(N2CCN(C(c3ccccc3)c3ccccc3)CC2)[nH]c(=O)c1C	-0.8%	-0.6%	-5.4%	-2.0%	-2.5%	2.7%
CCOc1ccccc1C(=O)Nn1c(C2CCC2)nc2ccccc2c1=O	-7.2%	-8.7%	-10.2%	-4.8%	-4.7%	-0.3%
